In the supplement of paper PMC10849652:
About 7,900 targets were measured; listed, in parts, are those with a hit and a random draw of the rest. About 0.6% of all pairs of compound and target were hits.

compound: Cc1nc(Nc2n[nH]c3c2CN(C(=O)N[C@H](CN(C)C)c2ccccc2)C3(C)C)c2sccc2n1; assay: log2 fold change, soluble protein after heating vs DMSO (PISA); higher = thermal stabilisation; K562 cells, 10 uM, 30 min; active = over 0.2 and 3.5 SD of the protein, either way, in both replicates (recomputed)
Procedure, shortened: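 Values are thermal stability changes relative to control samples and are taken from duplicates. They are stated as log2 fold changes. Before quantification by TMTpro 16plex LC-MS/MS with equalised channel sums, K562 cells at 2×10^6 cells/mL were treated with 10 μM compound for 30 min, heated in aliquots for 3 min across 48°C-58°C, pooled, extracted in PBS with 0.5% NP-40 at 4°C, and centrifuged at 21,000xg for 90 min to give the soluble supernatant.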

UniProt Q9NX70, sequence (Q9NX70 whole entry, looked up): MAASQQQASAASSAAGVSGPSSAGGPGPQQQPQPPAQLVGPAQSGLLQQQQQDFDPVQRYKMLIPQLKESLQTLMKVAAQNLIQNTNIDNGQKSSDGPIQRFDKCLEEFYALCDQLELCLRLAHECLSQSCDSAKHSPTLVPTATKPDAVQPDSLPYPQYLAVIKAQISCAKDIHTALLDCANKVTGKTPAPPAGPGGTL
UniProt O95819, sequence (O95819 whole entry, looked up): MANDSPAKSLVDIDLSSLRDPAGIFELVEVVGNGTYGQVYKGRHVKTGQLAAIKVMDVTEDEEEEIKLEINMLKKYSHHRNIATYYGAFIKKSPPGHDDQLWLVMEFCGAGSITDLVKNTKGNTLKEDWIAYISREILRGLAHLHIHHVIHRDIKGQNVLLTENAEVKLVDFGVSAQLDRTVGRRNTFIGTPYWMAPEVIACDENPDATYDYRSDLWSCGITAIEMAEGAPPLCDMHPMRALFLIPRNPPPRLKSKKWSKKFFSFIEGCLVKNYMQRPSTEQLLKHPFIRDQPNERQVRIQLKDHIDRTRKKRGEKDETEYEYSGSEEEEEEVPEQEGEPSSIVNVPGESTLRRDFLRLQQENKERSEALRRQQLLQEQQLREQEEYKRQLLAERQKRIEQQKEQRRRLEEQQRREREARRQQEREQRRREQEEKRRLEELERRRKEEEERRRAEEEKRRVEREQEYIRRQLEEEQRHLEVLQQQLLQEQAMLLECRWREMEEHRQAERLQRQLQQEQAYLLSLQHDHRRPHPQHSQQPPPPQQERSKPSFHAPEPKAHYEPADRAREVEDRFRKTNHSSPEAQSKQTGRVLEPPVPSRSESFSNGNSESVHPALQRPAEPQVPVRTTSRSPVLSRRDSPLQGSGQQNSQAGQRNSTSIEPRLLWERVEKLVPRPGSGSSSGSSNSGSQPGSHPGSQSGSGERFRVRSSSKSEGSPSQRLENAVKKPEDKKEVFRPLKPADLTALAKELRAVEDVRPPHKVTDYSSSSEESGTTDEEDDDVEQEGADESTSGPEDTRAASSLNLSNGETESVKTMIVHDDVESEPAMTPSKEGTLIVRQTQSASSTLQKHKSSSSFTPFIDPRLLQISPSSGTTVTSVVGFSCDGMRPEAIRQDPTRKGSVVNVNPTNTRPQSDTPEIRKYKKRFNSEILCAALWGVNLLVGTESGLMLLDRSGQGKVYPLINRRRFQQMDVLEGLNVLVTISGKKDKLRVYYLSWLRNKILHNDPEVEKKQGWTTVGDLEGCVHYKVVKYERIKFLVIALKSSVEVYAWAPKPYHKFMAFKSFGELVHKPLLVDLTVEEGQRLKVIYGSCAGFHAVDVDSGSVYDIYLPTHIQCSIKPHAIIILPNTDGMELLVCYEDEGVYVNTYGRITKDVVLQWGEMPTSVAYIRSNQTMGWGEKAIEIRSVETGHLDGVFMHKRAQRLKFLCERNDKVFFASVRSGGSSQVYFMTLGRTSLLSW
UniProt P27816, sequence (P27816 whole entry, looked up): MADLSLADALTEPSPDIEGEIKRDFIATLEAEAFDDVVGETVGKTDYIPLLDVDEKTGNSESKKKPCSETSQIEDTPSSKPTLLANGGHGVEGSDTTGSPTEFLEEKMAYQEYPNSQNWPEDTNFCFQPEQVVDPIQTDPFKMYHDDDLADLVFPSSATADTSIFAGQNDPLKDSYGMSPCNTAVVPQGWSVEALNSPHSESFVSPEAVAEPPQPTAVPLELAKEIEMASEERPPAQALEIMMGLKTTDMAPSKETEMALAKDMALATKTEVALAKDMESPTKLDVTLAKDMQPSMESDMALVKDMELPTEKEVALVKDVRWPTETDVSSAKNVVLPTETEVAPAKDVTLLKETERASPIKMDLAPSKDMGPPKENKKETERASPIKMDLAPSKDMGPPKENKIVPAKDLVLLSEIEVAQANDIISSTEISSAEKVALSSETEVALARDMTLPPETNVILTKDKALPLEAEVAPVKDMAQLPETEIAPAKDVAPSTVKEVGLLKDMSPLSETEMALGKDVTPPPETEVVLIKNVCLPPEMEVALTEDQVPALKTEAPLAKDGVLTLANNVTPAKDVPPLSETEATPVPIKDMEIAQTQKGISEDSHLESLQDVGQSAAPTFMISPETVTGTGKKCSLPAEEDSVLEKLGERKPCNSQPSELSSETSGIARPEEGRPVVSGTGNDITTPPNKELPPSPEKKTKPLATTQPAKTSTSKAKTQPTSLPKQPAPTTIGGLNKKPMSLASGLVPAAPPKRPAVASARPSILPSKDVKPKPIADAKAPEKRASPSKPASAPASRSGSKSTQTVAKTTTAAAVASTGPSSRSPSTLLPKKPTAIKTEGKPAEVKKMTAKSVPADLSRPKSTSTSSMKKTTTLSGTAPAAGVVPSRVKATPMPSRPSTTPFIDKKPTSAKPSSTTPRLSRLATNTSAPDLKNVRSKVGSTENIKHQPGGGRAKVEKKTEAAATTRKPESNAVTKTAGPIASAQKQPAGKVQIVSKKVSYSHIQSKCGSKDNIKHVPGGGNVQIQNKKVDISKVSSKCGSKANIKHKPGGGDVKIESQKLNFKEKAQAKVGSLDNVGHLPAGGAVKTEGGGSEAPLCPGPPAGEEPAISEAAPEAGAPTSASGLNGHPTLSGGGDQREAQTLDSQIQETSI
UniProt Q9Y5V3, sequence (Q9Y5V3 whole entry, looked up): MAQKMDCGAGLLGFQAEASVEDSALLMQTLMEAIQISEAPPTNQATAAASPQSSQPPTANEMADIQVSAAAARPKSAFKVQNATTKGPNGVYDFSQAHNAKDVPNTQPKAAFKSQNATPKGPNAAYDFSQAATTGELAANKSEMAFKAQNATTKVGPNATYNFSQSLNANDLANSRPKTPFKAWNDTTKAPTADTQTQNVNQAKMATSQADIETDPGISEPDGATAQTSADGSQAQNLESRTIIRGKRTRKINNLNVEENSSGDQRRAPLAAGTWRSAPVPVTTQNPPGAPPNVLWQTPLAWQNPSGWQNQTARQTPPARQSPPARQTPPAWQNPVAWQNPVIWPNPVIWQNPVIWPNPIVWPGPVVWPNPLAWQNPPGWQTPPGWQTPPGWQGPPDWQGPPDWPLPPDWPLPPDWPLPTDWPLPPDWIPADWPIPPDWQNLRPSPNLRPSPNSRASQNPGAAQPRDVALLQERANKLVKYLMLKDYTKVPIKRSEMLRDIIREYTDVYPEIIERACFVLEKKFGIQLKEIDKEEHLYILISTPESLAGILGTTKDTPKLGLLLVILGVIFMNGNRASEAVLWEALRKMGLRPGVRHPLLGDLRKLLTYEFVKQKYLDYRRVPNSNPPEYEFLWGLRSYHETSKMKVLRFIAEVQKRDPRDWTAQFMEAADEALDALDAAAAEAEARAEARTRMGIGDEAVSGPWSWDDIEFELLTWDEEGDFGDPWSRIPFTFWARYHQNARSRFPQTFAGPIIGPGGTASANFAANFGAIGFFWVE
UniProt Q13422, sequence (Q13422 whole entry, looked up): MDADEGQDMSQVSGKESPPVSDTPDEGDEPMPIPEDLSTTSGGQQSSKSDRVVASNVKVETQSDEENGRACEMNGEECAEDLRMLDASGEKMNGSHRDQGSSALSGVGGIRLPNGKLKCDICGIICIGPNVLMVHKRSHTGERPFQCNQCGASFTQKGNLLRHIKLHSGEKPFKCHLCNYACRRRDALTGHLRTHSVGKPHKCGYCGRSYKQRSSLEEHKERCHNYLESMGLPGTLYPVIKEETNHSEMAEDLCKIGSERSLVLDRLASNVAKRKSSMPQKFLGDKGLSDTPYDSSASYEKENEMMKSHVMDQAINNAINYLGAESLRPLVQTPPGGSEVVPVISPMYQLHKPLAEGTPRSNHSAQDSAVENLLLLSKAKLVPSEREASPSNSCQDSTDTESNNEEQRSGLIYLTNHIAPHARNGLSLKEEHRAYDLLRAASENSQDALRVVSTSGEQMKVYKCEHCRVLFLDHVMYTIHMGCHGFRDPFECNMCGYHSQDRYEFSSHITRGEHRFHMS
UniProt Q12851, sequence (Q12851 whole entry, looked up): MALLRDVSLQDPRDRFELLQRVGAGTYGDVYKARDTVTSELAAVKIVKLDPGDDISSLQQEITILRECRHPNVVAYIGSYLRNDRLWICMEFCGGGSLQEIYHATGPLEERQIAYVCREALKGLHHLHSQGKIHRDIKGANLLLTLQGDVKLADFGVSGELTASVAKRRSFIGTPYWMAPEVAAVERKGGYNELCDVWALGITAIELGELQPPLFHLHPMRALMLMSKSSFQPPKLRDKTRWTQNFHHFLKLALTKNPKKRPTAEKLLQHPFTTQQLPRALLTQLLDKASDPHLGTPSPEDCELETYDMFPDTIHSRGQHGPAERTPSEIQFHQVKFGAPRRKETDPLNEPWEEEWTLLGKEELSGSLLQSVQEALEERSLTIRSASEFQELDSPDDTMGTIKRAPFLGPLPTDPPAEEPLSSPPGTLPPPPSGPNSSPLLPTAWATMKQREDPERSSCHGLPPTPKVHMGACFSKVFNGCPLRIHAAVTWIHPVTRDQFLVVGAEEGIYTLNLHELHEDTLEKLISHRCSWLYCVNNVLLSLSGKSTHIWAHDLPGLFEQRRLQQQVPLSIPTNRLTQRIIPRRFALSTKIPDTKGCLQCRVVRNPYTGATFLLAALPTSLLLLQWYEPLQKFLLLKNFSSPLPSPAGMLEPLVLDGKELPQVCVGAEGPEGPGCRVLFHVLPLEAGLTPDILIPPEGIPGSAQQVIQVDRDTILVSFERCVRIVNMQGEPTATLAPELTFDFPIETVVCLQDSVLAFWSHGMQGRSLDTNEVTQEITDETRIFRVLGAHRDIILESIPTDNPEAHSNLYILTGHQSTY
UniProt Q9UPY8, sequence (Q9UPY8 whole entry, looked up): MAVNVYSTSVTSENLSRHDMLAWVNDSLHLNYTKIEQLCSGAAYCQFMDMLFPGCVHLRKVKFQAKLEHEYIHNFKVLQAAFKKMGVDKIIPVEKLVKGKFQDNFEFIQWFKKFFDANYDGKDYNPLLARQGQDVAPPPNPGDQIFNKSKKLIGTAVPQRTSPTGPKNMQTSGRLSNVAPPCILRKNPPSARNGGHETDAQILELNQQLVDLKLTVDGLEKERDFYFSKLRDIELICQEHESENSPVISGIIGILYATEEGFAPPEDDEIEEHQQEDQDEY

log2 fold change, inactive:
IKZF1 isoform 2 (UniProt Q13422) -0.018, MAGED1 isoform 2 (UniProt Q9Y5V3) -0.008, LYN isoform 2 (UniProt P07948) -0.418, ILF3 (UniProt Q12906) 0.167, MAP4K2 (UniProt Q12851) 0.024, MAPRE3 isoform 2 (UniProt Q9UPY8) -0.355, LOX (UniProt P28300) 0.175, MED17 (UniProt Q9NVC6) 0.079, LUM (UniProt P51884) 0.036, MAP3K20 isoform 2 (UniProt Q9NYL2) 0.014, INTS5 (UniProt Q6P9B9) -0.08, MED29 (UniProt Q9NX70) 0.027, MAP4K4 isoform 6 (UniProt O95819) -0.034, MAP4 isoform 5 (UniProt P27816) 0.028, ITGA2B (UniProt P08514) -0.013, MARCHF3 (UniProt Q86UD3) 0.15
